Compound activity as filed in PubChem BioAssay.
In the library only some 0.92% were active in any assay of this set; here they are far more common.
MEP2-GFP yeast = alters MEP2-GFP fluorescence in TOR pathway yeast screen | 330,000 compounds, 0.51% hits | S. cerevisiae MEP2-GFP strain, flow cytometry GFP, 3 h; 100% = DMSO control level | GFP response vs DMSO, % at 10 µM | AID 2016;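 active means GFP response versus DMSO above a set limit, roughly screen mean plus 3 SD, cut at about 180% in these data; inconclusive means fewer than 70 cells counted for a yeast strain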;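 further: median GFP fluorescence of the barcode-gated MEP2-GFP cells per well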
LAP4 TOR yeast = alters LAP4-GFP fluorescence in TOR pathway yeast screen; 320,000 compounds, 0.34% hits; S. cerevisiae LAP4-GFP multiplex, flow cytometry GFP, 3 h; median GFP as percent of DMSO wells; GFP response vs DMSO, % at 10 µM;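 active means GFP response vs DMSO above a set limit, about the screen mean plus 3 SD, cut at about 150% in these data; inconclusive means under 70 cell events counted for the yeast strain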
CIT2-GFP yeast = yeast TOR pathway CIT2-GFP modulation; S. cerevisiae CIT2-GFP strain, flow cytometry, 3 h; 100 means same as DMSO wells; GFP response vs DMSO, % at 10 µM; 320,000 compounds, 0.065% hits; AID 2029;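 active means GFP response relative to DMSO above a set limit, near the screen mean plus 3 SD, cut at about 150% in these data; inconclusive means Fewer than 70 cells measured for a yeast strain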;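 further: ratio of well median GFP fluorescence to mean of DMSO wells on the plate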
AGP1-GFP MLPCN = modulators of TOR pathway AGP1-GFP in S. cerevisiae | S. cerevisiae AGP1-GFP multiplex flow cytometry, 3 h; GFP as percent of DMSO wells | GFP response vs DMSO, % at 10 µM | 320,000 compounds, 0.02% hits;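 active means GFP response relative to DMSO above a set limit, near screen average plus 3 SD, cut at about 150% in these data; inconclusive means fewer than 70 cells counted for the yeast strain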;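 further: median GFP channel fluorescence of the gated AGP1 strain per well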
RPL19A-GFP yeast = alters RPL19A-GFP fluorescence in TOR pathway yeast screen | S. cerevisiae RPL19A-GFP strain, flow cytometry, 3 h; hits give low values | percent response vs DMSO, % at 10 µM | 330,000 compounds, 0.3% hits | AID 2025;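 active means percent response vs DMSO below 50%; inconclusive means fewer than 70 events counted for the yeast strain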;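 further: median channel GFP fluorescence of the barcoded RPL19A-GFP strain; ratio of sample median GFP to plate DMSO average so 100% = DMSO; lower means less RPL19A-GFP as with rapamycin TOR inhibition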
* hit, by the source's call; u = inconclusive; x = no result given; ! = repeats disagree; [ ] = dose if it differs, or a comment.

SMILES	MEP2-GFP yeast	LAP4 TOR yeast	CIT2-GFP yeast	AGP1-GFP MLPCN	RPL19A-GFP yeast
CCCCCn1c(=O)c(C(=O)Nc2nc(CC(=O)OCC)cs2)c(O)c2ccccc21	62	105	94	80	96
COc1ccc(/C=N\N=C(N)N)cc1	88	93	97	95	91
COP(=O)(Cc1ccc(C#N)o1)OC	107	x	x	x	103
NC(N)=N/N=C/c1ccc(N(c2ccccc2)c2ccccc2)cc1	209*[may fluoresce violet]	81	u	u	56
CC[C@@H]1C(=O)OC[C@@H]1Cc1cncn1C	100	111	89	95	106
O=C(c1cc(=O)[nH]c2ccc(Br)cc12)N1CCC2(CC1)OCCO2	212*[may fluoresce violet]	83	u	104	94
CCCC[N+]12CCC(CC1)C(Cc1ccccc1)C2 (centres undefined)	91	96	95	104	101
CCCN(CCC)C1Cc2cc(OC)c(OC)cc2C1	96	106	91	92	102
C=CCn1c(O)c(/C=N/N2CCCCC2c2cccnc2)c(=O)[nH]c1=S (centres undefined)	102	92	111	100	105
O=C1NC(=O)N(Cc2ccccc2Cl)C(=O)/C1=C/c1cccs1	83	133	77	81	95
O=c1ccc2cc(OC3O[C@H](CO)[C@@H](O)[C@H](O)[C@H]3O)c(O)cc2o1 (some centres undefined)	208*[may fluoresce violet]	94	u	u	41*[may fluoresce violet]
COC(=O)C1=C(c2ccc(F)cc2OCc2ccccc2)C[C@@H]2CC[C@H]1N2C(=O)N1CCOCC1	92	93	96	90	95
Cc1ccc(-n2c(C)cc(/C=C3/C(=O)NC(=O)N(C)C3=O)c2C)cc1	281*[may fluoresce violet]	67	u	18	29*[may fluoresce violet]
COC(=O)C1=C(c2ccc(Cl)c(C(F)(F)F)c2)C[C@@H]2CC[C@H]1N2C(=O)NCCOc1ccccc1	96	106	101	102	96
CCCC(=O)c1ccc(CP(=O)(OCC)OCC)o1	310*[may fluoresce violet]	x	x	x	36*[may fluoresce violet]
CNC(=O)Nc1ccc(C(=O)N/N=C\C23CC[C@@H](O)CC2(O)CC[C@@H]2[C@@H]3CCC3(C)C(C4=CC(=O)OC4)CCC23O)cc1 (some centres undefined)	200*[may fluoresce violet]	92	u	19	45*[may fluoresce violet]
O=C1NC(=O)C(=Cc2ccc(-c3ccc(S(=O)(=O)N4CCOCC4)cc3)o2)C(=O)N1	91	108	72	89	96
CC[C@@H]1C(=O)OC[C@@H]1Cc1cncn1C	404*![may fluoresce violet]	107	u	u	43*![may fluoresce violet]
O=C(C1CCN(S(=O)(=O)c2ccccc2)CC1)N1CCC2(CC1)OCCO2	333*[may fluoresce violet]	110	u	29	67
O=C1CC[C@@]2(O)[C@H]3Cc4ccc(O)c5c4[C@@]2(CCN3CC2CC2)[C@H]1O5	144	155*	102	117	84
C[C@]12CCC(=O)C(O)=C1CC[C@@H]1[C@@H]2CC[C@]2(C)C(=O)CC[C@@H]12	90	454*[may fluoresce red]	78	80	u
CC(=O)Nc1ccc(OCCF)cc1	100	101	102	103	100
O=c1[nH]c(=S)n(-c2ccccc2)c(O)c1/C=N/N1CCOCC1	153	119	151*	110	124
C#CCOc1cc(C2C3=C(COC3=O)Nc3cc4c(cc32)OCO4)ccc1OC (centres undefined)	172	123	164*	103	108
CN1C(=O)/C(=C/c2ccc(Cl)s2)C(=O)NC1=S	85	118	92	70	100
O=C1/C(=C\c2ccc(Cl)c(Cl)c2)N2CCC1CC2	82	187*	75	89	91
Oc1ccc2c3c1O[C@H]1c4[nH]c5ccccc5c4C[C@@]4(O)[C@@H](C2)N(CC2CC2)CC[C@]314	99	102	85	89	98
Cc1ccc(N2C(=O)/C(=C/c3ccc(CN(CCC#N)S(C)(=O)=O)o3)C(=O)NC2=S)cc1C	198*[may fluoresce violet]	97	u	23	64
